Compound activity: PubChem, several laboratories
In the library only some 1.9% were active in any assay of this set; here they are far more common.
MEX-5 binding: C. elegans MEX-5 TCR-2 RNA binding activity; activity score (negative = inhibition of binding), % at 10 µM; actives 0.38% (n = 300,000); MEX-5/FITC-TCR2 RNA binding, fluorescence polarization; active compounds read low;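 active = inhibition past about -25% in most replicates, and total fluorescence under double the plate's negative control median, limit read from the data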;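 note: 0% = DMSO and -100% = 5 µM competing unlabeled TCR2 RNA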
GLD-1 RNA inh: GLD-1-TGE RNA interaction inhibition (C. elegans) | purified GLD-1 + fluorescein TGE RNA, fluorescence polarization | inhibition, % at 5.96 µM | actives 0.44% (n = 320,000) | AID 2280;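 active = percent inhibition above a per-plate cutoff, the plate mean of test compounds plus 3 SD, cut at about 30% in these data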;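 note: 0% = DMSO wells with GLD-1 and probe and 100% = wells lacking GLD-1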
CR mimetic SO: caloric restriction mimetics inhibiting age-related superoxide in yeast; superoxide response (% of plate mean), % at 10 µM; AID 2690; actives 0.18% (n = 330,000); S. cerevisiae aged cells, superoxide DHE fluorescence; active compounds read low;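 active = superoxide response under a set limit, about three screen SD below normal, cut at about 65% in these data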;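 note: yeast aged for seven days with compound at 30 °C before DHE staining; 100% = average MFI of all compound-treated wells on the plate with controls excluded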
LANA-H2A inh: blocks KSHV LANA binding to histone H2A/H2B; cell-free LANA-H2A/H2B peptide, fluorescence polarization; actives 0.6% (n = 320,000); inhibition, % (test concentration not listed); in the data active = inhibition mostly above about 10%, no sharp cut-off; inactive = mostly below about 6.7%
Target sequence (Q9QR71 whole entry, looked up): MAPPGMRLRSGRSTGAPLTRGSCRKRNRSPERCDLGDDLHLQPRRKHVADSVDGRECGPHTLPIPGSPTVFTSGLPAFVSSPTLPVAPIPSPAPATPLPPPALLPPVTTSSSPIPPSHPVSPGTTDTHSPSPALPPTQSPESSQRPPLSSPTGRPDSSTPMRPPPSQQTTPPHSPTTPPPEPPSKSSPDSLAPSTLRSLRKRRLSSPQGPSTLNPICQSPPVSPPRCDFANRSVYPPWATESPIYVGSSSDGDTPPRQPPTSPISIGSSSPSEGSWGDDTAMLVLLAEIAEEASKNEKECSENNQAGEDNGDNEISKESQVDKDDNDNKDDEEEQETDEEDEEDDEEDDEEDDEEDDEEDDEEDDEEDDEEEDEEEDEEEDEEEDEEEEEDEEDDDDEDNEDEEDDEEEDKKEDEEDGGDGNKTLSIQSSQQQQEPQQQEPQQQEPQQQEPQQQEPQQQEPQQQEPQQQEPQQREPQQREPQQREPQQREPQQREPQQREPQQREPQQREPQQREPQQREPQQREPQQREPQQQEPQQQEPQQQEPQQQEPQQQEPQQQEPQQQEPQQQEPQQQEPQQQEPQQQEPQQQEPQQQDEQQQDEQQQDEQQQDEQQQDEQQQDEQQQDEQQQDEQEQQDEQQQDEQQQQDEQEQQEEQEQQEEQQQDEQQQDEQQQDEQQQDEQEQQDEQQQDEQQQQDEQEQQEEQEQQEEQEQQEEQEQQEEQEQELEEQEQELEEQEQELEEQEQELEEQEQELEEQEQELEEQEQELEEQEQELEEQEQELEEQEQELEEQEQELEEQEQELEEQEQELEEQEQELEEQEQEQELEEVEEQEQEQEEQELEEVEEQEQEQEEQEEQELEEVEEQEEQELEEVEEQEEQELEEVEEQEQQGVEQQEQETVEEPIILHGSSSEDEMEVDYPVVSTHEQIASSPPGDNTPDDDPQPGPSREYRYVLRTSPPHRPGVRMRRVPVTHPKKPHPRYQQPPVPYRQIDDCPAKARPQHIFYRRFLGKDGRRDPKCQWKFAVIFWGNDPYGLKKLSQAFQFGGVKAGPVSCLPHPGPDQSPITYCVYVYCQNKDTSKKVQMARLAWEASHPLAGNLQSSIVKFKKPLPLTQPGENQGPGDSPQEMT
BCLXL inh: blocks human Bcl-xL binding to Bim BH3 peptide; AID 2129; GST-Bcl-xL / FITC-Bim BH3 peptide fluorescence polarization; inhibition, % at 10.9 µM; actives 0.7% (n = 320,000); Q07817;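 active = inhibition above the mean of all tested compounds plus 3 SD, cutoff set per campaign, cut at about 30% in these data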;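 note: 0% = DMSO wells and 100% = unlabeled Bim-BH3 peptide competitor; inhibitors lower millipolarization by displacing the labeled peptide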
MCL1-BIM inh: disrupts human MCL1 binding to BIM-BH3 peptide. Q07820. GST-MCL1 / FITC-Bim-BH3 fluorescence polarization. inhibition, % at 10.9 µM. actives 0.68% (n = 320,000);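 active = inhibition above the mean inhibition of all tested compounds plus 3 SD, set per campaign, cut at about 40% in these data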;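 note: 0% = DMSO wells and 100% = unlabeled Bim-BH3 peptide control; higher means more loss of mP so more displacement of Bim peptide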
* = called active by the depositor; ! = not active in a repeat.

Screening Cc1ccc(N2C(=O)[C@@H]3C(C(=O)CN4C(=O)c5ccccc5C4=O)=NN[C@@H]3C2=O)c(C)c1 returned GLD-1 RNA inh -2, CR mimetic SO 118, LANA-H2A inh 24*, BCLXL inh 3 and MCL1-BIM inh 4.
Screening CCOc1ccccc1OCCCC(=O)N1CCN(S(=O)(=O)c2ccc(C)cc2C)CC1 returned GLD-1 RNA inh 7, CR mimetic SO 84, LANA-H2A inh 0, BCLXL inh 2 and MCL1-BIM inh 16.
Screening CCCC(C)C(=O)Nc1ccc(Cl)cn1 (stereo unspecified) returned MEX-5 binding -1, GLD-1 RNA inh 8, CR mimetic SO 96, LANA-H2A inh 5, BCLXL inh 162* and MCL1-BIM inh 3.
OCC[C@H]1C[C@@H](O)[C@H](O)[C@]2(OCCc3ccccc32)O1 was read as GLD-1 RNA inh 3, CR mimetic SO 95, LANA-H2A inh -5, BCLXL inh 5 and MCL1-BIM inh 9.
For O=c1nc(SCc2cccc(C(F)(F)F)c2)nc2ccccn12 the results were MEX-5 binding 2, GLD-1 RNA inh 1, CR mimetic SO 113, LANA-H2A inh 17*, BCLXL inh 0 and MCL1-BIM inh 0.
CC[N+](C)(C)c1cccc(O)c1 was read as MEX-5 binding -3, GLD-1 RNA inh -1, CR mimetic SO 97, LANA-H2A inh 20*!, BCLXL inh 4 and MCL1-BIM inh 10.
Screening C=CCN1C=C2C(=O)C(C)(OC(=O)c3ccco3)C(=O)C(C=C)=C2C=C1C1CC1 (stereo unspecified) returned MEX-5 binding 1, GLD-1 RNA inh 20, CR mimetic SO 95, LANA-H2A inh 2, BCLXL inh 32* and MCL1-BIM inh 32.
Oc1c(Br)cc(/C=N/n2c(-c3ccccc3)n[nH]c2=S)c(Br)c1O was read as MEX-5 binding -52*, GLD-1 RNA inh 8, CR mimetic SO 111, LANA-H2A inh -1, BCLXL inh 60* and MCL1-BIM inh 108*.
For CCOC(=O)C1(Cc2cccc(OC)c2)CCN(Cc2cccn2-c2nccs2)CC1 the results were MEX-5 binding 1, GLD-1 RNA inh -12, CR mimetic SO 105, LANA-H2A inh 3, BCLXL inh -2 and MCL1-BIM inh -8.
Cc1ccc(S(=O)(=O)C(C#N)c2nc3ccccc3nc2N2CC(C)OC(C)C2)cc1C (stereo unspecified) was read as MEX-5 binding -59*, GLD-1 RNA inh 6, CR mimetic SO 108, LANA-H2A inh -6, BCLXL inh 11 and MCL1-BIM inh 9.
Screening Cc1ccc(C(=O)NNC(=O)c2cccc(S(=O)(=O)N3CCOCC3)c2)cc1 returned GLD-1 RNA inh 1, CR mimetic SO 105 and LANA-H2A inh -3.
Screening COC(=O)C(CCCN1C(=O)c2ccccc2C1=O)(NC(C)=O)c1nn[nH]n1 (stereo unspecified) returned MEX-5 binding 2, GLD-1 RNA inh -6, CR mimetic SO 110, LANA-H2A inh 19*, BCLXL inh 3 and MCL1-BIM inh 2.
`COCCn1c(SCC(=O)Nc2ccc(NC(C)=O)cc2)nc2c([nH]c3ccccc32)c1=O` gave MEX-5 binding 0, GLD-1 RNA inh 7, CR mimetic SO 111, LANA-H2A inh -1, BCLXL inh 3 and MCL1-BIM inh 5.
For O=C(O)C1(c2ccccc2)CCN(S(=O)(=O)c2ccccc2)CC1 the results were MEX-5 binding -2, GLD-1 RNA inh -5, CR mimetic SO 117, LANA-H2A inh 1.5*, BCLXL inh 3 and MCL1-BIM inh -2.
For N#Cc1c(N)nc2c3c(sc(=N)c2c1N)NC(=O)CC3c1ccccc1 (stereo unspecified) the results were MEX-5 binding -3, GLD-1 RNA inh 0, CR mimetic SO 92, LANA-H2A inh 1, BCLXL inh 47* and MCL1-BIM inh 42*.
Screening CN(C)c1ccc(/C=C2\N=C(C(C)(C)C)OC2=O)cc1 returned MEX-5 binding -43*, GLD-1 RNA inh -63, CR mimetic SO 77, LANA-H2A inh 2, BCLXL inh -16 and MCL1-BIM inh -30.
Screening Cc1ccc(S(=O)(=O)NCC(=O)OCC(=O)Nc2ccc3c(c2)OCCO3)cc1 returned GLD-1 RNA inh 5, CR mimetic SO 119, LANA-H2A inh 19*, BCLXL inh -7 and MCL1-BIM inh -11.
`Cc1ccc(-n2c(N)c(C(=O)Nc3c(C)n(C)n(-c4ccccc4)c3=O)c3nc4ccccc4nc32)cc1C` gave MEX-5 binding 0, GLD-1 RNA inh 20, CR mimetic SO 96, BCLXL inh 57* and MCL1-BIM inh 61*.
Screening Cc1ccsc1/C=C/C1=Cc2c(sc(NC(=O)CSc3n[nH]c(N)n3)c2C#N)C(C)(C)C1 returned MEX-5 binding 1, GLD-1 RNA inh 73*, CR mimetic SO 91, LANA-H2A inh 15, BCLXL inh 25 and MCL1-BIM inh 11.
`COc1ccc(S(=O)(=O)N2CCC(C(=O)NCCC3=CCCCC3)CC2)cc1C` gave MEX-5 binding 0, GLD-1 RNA inh 1, CR mimetic SO 111, LANA-H2A inh 34*, BCLXL inh 2 and MCL1-BIM inh -1.
`O=C(NCc1ccc(F)cc1)c1cc(S(=O)(=O)N2CCCCC2)ccc1Cl` gave GLD-1 RNA inh 11, CR mimetic SO 95, LANA-H2A inh 79*, BCLXL inh 3 and MCL1-BIM inh 3.
Screening C[n+]1cccc2ccc3c(c21)OC(N)=C(C#N)C3c1ccccc1 (stereo unspecified) returned MEX-5 binding 2, GLD-1 RNA inh 6, CR mimetic SO 122, LANA-H2A inh 4, BCLXL inh -10 and MCL1-BIM inh -15.
`CC(C)c1ccc[n+](-c2nc([O-])sc2C=O)c1` gave MEX-5 binding -4, GLD-1 RNA inh 3, CR mimetic SO 109, LANA-H2A inh 2, BCLXL inh 8 and MCL1-BIM inh 3.
Screening CCOC(=O)c1ccc2[nH]c(C)c(C)c2c1 returned MEX-5 binding 2, GLD-1 RNA inh -6, CR mimetic SO 102, LANA-H2A inh -1, BCLXL inh -4 and MCL1-BIM inh -3.
Screening COc1ccc(COC(=O)CNC(=O)C2CCCCC2)cc1F returned GLD-1 RNA inh -1, CR mimetic SO 88 and LANA-H2A inh 10.
For Clc1ccc(CN(Cc2ccc(Cl)cc2)c2nn[nH]n2)cc1 the results were MEX-5 binding 0, GLD-1 RNA inh 2, CR mimetic SO 113, LANA-H2A inh -5, BCLXL inh 6 and MCL1-BIM inh 5.
Screening C[C@@H](C(=O)OCC(=O)c1ccc(F)c(F)c1)N1C(=O)C2CCCCC2C1=O (stereo partly specified) returned GLD-1 RNA inh 5, CR mimetic SO 97 and LANA-H2A inh 1.
Screening CCCCOC(=O)CSc1nnc(-c2ccc(Cl)cc2Cl)o1 returned MEX-5 binding -3, GLD-1 RNA inh 5, CR mimetic SO 105, LANA-H2A inh -7, BCLXL inh -7 and MCL1-BIM inh -7.
